Several values for one entry are separate records, joined by “and”; a condition that tells them apart may be missing. Identical values can stand only once. This is part of a sample that, as a whole, favours compounds with a hit. Of some 83,000 tested, about 20% had one in any assay.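 Step 1: grow cells in 96-well plates. Step 2: add test compound at a single concentration. Step 3: incubate 48 h. Step 4: record percent growth.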 Unmarked numbers belong to inactive results. Activity calls are given as the source filed them. Rule for the calls: active = growth percent below 10; inactive = the rest.

The assay relates to MDA-MB-468 breast. In words: NCI-60 one-dose screen, 48 h (100 = growth as untreated, 0 = no growth, -100 = all killed). To be noted: 10 µM unless noted.
For the compound `OCCNC(Cc1ccccc1)c1ccc2c(c1)OCO2` (stereo unspecified), the growth was 97.7%.

`Cc1ccc(NC2=N[C@]34CC(=O)CC[C@]3(C)[C@H]3CC[C@]5(C)C(=O)CC[C@H]5[C@@H]3C[C@@H]4S2)c(C)c1`: the growth was 17%.

As to `CN(CCCl)c1ccc(/C=C/C2=[N+](C)c3ccccc3C2(C)C)cc1`, the growth is -1.54% (active).

Take `C[C@]12CCc3nc(-c4ccc(O)c(O)c4)sc3C1=CC[C@@H]1[C@@H]2CC[C@]2(C)C(=O)CC[C@@H]12`: the growth was 80.1%.

Regarding `CC(C)(C)C(=O)OCOP(=O)(NCc1ccccc1)C1CCCN(O)C1=O` (stereo unspecified), the growth is -0.478% (active).

On to `COc1cc(CNCCc2ccc(Cl)cc2)cc(OC)c1O`, for which the growth was 43.5%.

Regarding `COC(=O)[C@@]1(C)CC[C@]2(C)CC[C@]3(C)C4=CC=C5C(=CC(=O)C(O)=C5C)[C@]4(C)CC[C@@]3(C)[C@@H]2C1`, the growth is -66.9% (active).

Turning to `COC(=O)[C@@H](C)C[C@H](Cc1ccccc1)NC(=O)c1csc([C@@H](C[C@H](C(C)C)N(C)C(=O)[C@@H](NC(=O)[C@H]2CCCN2C)C2CC2)OC(C)=O)n1`, the growth is -9.22% (active).

Regarding `CC[CH2][Sn]([Cl])([Cl])[CH2]CC.Oc1ccccc1C=NCCN=Cc1ccccc1O`, the growth was -59.7% (active) and -33.9% (active).

For the compound `COc1cc(/C=C\c2cc(OC)c(OC)c(OC)c2)cc(N/C=C\C(=O)c2ccc(OC(F)(F)F)cc2)c1OC`, the growth is 27.2%.

Take `CCC1([N+](=O)[O-])COP(=O)(NCc2cccnc2)OC1` (stereo unspecified): the growth was 104%.

In the case of `CC(=O)[O][Hg][c]1c(C)c(C)cc(C)c1C`, the growth was -79.4% (active).

With `CN1CC2CCC(C1)C2=O`, the growth was 106%.

With `O=C1C=Cc2ccccc2C1=O`, the growth was 104%.

In the case of `CC1=C[C@H]2O[C@@H]3C[C@H]4OC(=O)/C=C\C=C\[C@H]([C@@H](C)O)OCC[C@@H](C)[C@H](O)C(=O)OC[C@@]2(CC1)[C@]4(C)[C@]31CO1`, the growth is -66.7% (active).

Regarding `C/C(=C\c1ccn(-c2ccc(N)cc2)n1)[C@@H]1C[C@@H]2O[C@]2(C)CCC[C@H](C)[C@H](O)[C@@H](C)C(=O)C(C)(C)[C@@H](O)CC(=O)O1`, the growth was 13.9%.

For the compound `CCOC(=O)N1CC1`, the growth is 92.5%.

`CC[S][Hg][Cl]`: the growth was 116%.

Take `CC[C@H](C)[C@H](NC(=O)[C@H]1CCCCN1C)C(=O)N(C)[C@H](C[C@@H](OC(C)=O)c1nc(C(=O)N[C@@H](Cc2ccccc2)C[C@H](C)C(=O)O)cs1)C(C)C`: the growth was -6.41% (active).

Consider `COP(=O)(OC)C(O)c1ccc(Cl)cc1` (stereo unspecified), for which the growth is 108%.

With `Cc1ccc(S(=O)(=O)C(Cl)(Cl)Cl)cc1`, the growth is 99.8%.

As for `C=CC(=O)NC(O)C(Cl)(Cl)Cl` (stereo unspecified), the growth was 121%.

On to `CC12CCC(=O)C=C1CCC1C2CCC2(C)C(C(=O)COC(=O)Cc3ccc(N(CCCl)CCCl)cc3)CCC12` (stereo unspecified), for which the growth was 64.1%.

Take `CO[C@@H]([CH2][Hg][O]C(=O)c1ccccc1)[C@@H]([CH2][Hg][O]C(=O)c1ccccc1)OC`: the growth was 94%.

As for `Cc1c(NS(=O)(=O)c2ccccc2)ccc([N+](=O)[O-])c1Cl`, the growth was 34.5%.

On to `CC1(C)N=C(N)N=C(N)N1c1ccc(CNC(=O)Nc2ccc(S(=O)(=O)F)c(Cl)c2)c(Cl)c1`, for which the growth was 30.2%.

Source of the values: PubChem BioAssay (NCI).
